S1P4 antagonist: antagonists of human S1P4 receptor | inhibition, % at 4.98 µM | AID 1510 | O95977 | 220,000 tested, 0.26% active | S1P4-expressing cells, antagonist mode, reporter read-out; in the data active means inhibition above about 29%;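 further: 0% = wells stimulated with agonist and 100% = vehicle wells without agonist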
INS promoter inh: TRM-6 insulin promoter activity inhibition. TRM-6 cells (human fetal islet line), insulin promoter-eGFP reporter, imaging; reporter expression induced with tamoxifen. inhibition, % at 2 µM. 130,000 tested, 0.9% active. AID 1273;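 active means inhibition above the mean plus 3 SD, with well images judged a real hit on visual review, cut at about 60% in these data, passing the limit was not always enough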
S1P3 antag: S1P3 (human) receptor antagonism; AID 485; Q99500; CHO S1P3 NFAT-BLA reporter, FRET fluorescence, antagonist mode; 170,000 tested, 0.27% active; inhibition, % at 4.98 µM;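 active means inhibition above the plate cutoff, the mean inhibition of test wells on that plate plus 3 SD, cut at about 28% in these data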;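 further: cells challenged with S1P at its EC80 of 0.8 µM; blue over green emission ratio from cleaved BLA substrate after 4 h stimulation; 0% = S1P-stimulated wells and 100% = unstimulated DMSO-only wells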
Target sequence (Q99500 whole entry, looked up): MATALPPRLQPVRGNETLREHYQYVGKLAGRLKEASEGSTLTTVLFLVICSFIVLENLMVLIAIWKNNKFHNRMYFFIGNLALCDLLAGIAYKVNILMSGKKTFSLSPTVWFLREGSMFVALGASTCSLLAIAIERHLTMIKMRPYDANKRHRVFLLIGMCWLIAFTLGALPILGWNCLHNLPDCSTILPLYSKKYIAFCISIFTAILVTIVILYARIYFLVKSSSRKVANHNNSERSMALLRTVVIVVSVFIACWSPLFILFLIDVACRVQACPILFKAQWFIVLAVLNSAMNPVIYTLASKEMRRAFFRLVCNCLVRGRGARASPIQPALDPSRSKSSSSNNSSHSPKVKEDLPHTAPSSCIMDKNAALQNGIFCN
EP2 antag: inhibitors of human EP2 prostaglandin E2 receptor; P43116; C6 glioma cells expressing human EP2, cAMP TR-FRET; cells stimulated with saturating PGE2; inhibition, % at 25 µM; 260,000 tested, 0.52% active; AID 1422;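 active means percent inhibition above 40 after rounding to a whole number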;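 further: rat C6 glioma host cells with rolipram phosphodiesterase inhibitor present; the protocol text gives 20 µM as final concentration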
EP2 mod: EP2 receptor (human) modulation | P43116 | EP2-expressing cells, cAMP HTRF FRET, PGE2 co-stimulation | induction, % at 25 µM | 260,000 tested, 0.83% active | AID 940;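 active means compounds whose cAMP rise, as percent of the full-agonist control response, exceeds 60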;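 further: rat C6 glioma line stably carrying human EP2 under a CMV promoter; the protocol text gives 20 µM as final concentration; 100% = response of wells given 1 µM PGE2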
S1P4 ag: agonists of human S1P4 receptor; O95977; activation, % at 4.98 µM; S1P4-expressing cell line, agonist reporter assay; 220,000 tested, 0.35% active; in the data active means activation above about 11%;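 further: 0% = DMSO vehicle and 100% = reference agonist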
Active calls of the source: *. An excerpt weighted towards active compounds, which were near 2.4% of everything screened.

What do the screens show for `O=C(NCc1ccc(F)cc1)C1CCN(C(=O)NCc2ccccc2)CC1`?
S1P4 antagonist: 7; INS promoter inh: -16; S1P3 antag: 6; EP2 antag: 11; EP2 mod: 29; S1P4 ag: -3

Results for COC(=O)c1ccc(C(=O)OC)c(NC(=O)CN2CCC(C)CC2)c1 ?
S1P4 antagonist: -23; INS promoter inh: -40; S1P3 antag: 7; EP2 antag: 5; EP2 mod: 27; S1P4 ag: 1

What do the screens show for `CCC(=O)N1c2ccccc2-c2nnc(SC)nc2OC1c1ccc(N(C)C)cc1` (stereo unspecified)?
S1P4 antagonist: -9; INS promoter inh: 30; S1P3 antag: -44; EP2 antag: 12; EP2 mod: 20; S1P4 ag: 220*

What do the screens show for `COc1ccccc1NC(=O)N(Cc1ccccc1)c1ccccn1`?
S1P4 antagonist: -9; INS promoter inh: -5; EP2 antag: -3; EP2 mod: 61*; S1P4 ag: 2

What do the screens show for `CCOc1cc(/C=N/NC(N)=O)cc(Br)c1OCc1ccccc1F`?
S1P4 antagonist: -11; INS promoter inh: 17; S1P3 antag: 6; EP2 antag: 5; EP2 mod: 62*; S1P4 ag: 1

Results for O=C(Cc1ccc(Cl)cc1)N1CCc2c(nc(N3CCOCC3)[nH]c2=O)C1 ?
EP2 antag: 6; EP2 mod: 4

How did COc1ccc(NC(=O)C2CCCN2S(=O)(=O)c2ccc(Cl)cc2)cc1OC (stereo unspecified) do in these assays?
EP2 antag: 7; EP2 mod: -65

Results for CCc1nnc(SCC(=O)Nc2ccc3c(c2)OCO3)o1 ?
S1P4 antagonist: 0; INS promoter inh: 68*; EP2 antag: 5; EP2 mod: 21; S1P4 ag: 1

Results for Cc1nc2c(c(=O)[nH]1)CCN(C(=O)c1cccc(N3CCCCS3(=O)=O)c1)C2 ?
EP2 antag: 4; EP2 mod: -16

How did O=C(NCc1ccc2c(c1)OCO2)c1nnc(Cc2ccc(F)cc2)o1 do in these assays?
S1P4 antagonist: 5; INS promoter inh: -25; S1P3 antag: 106*; EP2 antag: 8; EP2 mod: 18; S1P4 ag: 1

What do the screens show for `CCOC(=O)C1=C(Cc2ccc(F)cc2)C(=O)c2ccccc2C1=O`?
S1P4 antagonist: 18; INS promoter inh: -22; EP2 antag: 18; EP2 mod: -14; S1P4 ag: -1

Results for Oc1cccc(Nc2nc(N3CCOCC3)nc(N3CCOCC3)n2)c1 ?
EP2 antag: 10; EP2 mod: -34

Results for N=c1oc2cc(O)ccc2cc1C(=O)Nc1ccccc1 ?
EP2 antag: 5; EP2 mod: -81

Results for Nc1ccccc1-c1n[nH]c(=S)s1 ?
S1P4 antagonist: -7; S1P3 antag: -10; EP2 antag: 67*; EP2 mod: 0; S1P4 ag: 1

What do the screens show for `CCOc1ccc(OCC)c(-c2c(=O)n(OCc3ccccc3Br)c3ccccc3[n+]2[O-])c1`?
S1P4 antagonist: -14; EP2 antag: 5; EP2 mod: 64*; S1P4 ag: -1

Results for O=C(O)c1cccc(S(=O)(=O)Nc2ccccn2)c1 ?
EP2 antag: 63*; EP2 mod: -36

How did CC(=O)Nc1cc(NC(=O)CSc2nc(N)cc(N)n2)ccc1C do in these assays?
EP2 antag: 10; EP2 mod: -14

How did COc1cc(/C=C2\SC(=S)N(CCC(=O)NN3CCOCC3)C2=O)cc(OC)c1OC do in these assays?
EP2 antag: 15; EP2 mod: 9

How did CC(=O)CCc1c(C)c2cc(C)ccc2[nH]c1=O do in these assays?
S1P4 antagonist: 4; INS promoter inh: 70*; S1P3 antag: -11; EP2 antag: 15; EP2 mod: 2; S1P4 ag: -1

Results for O=C(O)[C@H]1CN(C(=O)c2cccnc2)C[C@@H]1c1ccc(F)cc1 ?
EP2 mod: -19

What do the screens show for `COC(=O)C1=COC(C)C2CN3CCc4c([nH]c5ccccc45)C3CC12` (stereo unspecified)?
S1P4 antagonist: -4; S1P3 antag: 15; EP2 antag: 17; EP2 mod: 5; S1P4 ag: 0

Results for Cc1nc(=O)c(-c2ccccc2)c(C)n1-c1ccc(O)cc1 ?
S1P4 antagonist: -7; INS promoter inh: 100*; EP2 antag: 5; EP2 mod: 1; S1P4 ag: 3

What do the screens show for `c1ccc2c(c1)Cn1c-2nc2ccccc21`?
S1P4 antagonist: -4; INS promoter inh: 95*; S1P3 antag: -24; EP2 antag: 18; EP2 mod: -5; S1P4 ag: -2

Results for CCc1nc(Cl)c(C#N)c2c1CSC(C)(C)C2 ?
S1P4 antagonist: -6; INS promoter inh: 11; S1P3 antag: 1; EP2 antag: 6; EP2 mod: 51; S1P4 ag: 2

How did Cn1c(-c2ccccc2)c(C(=O)CCl)c2ccccc21 do in these assays?
S1P4 antagonist: 15; S1P3 antag: 4; EP2 antag: 2; EP2 mod: 21; S1P4 ag: 1

How did COc1cccc(Nc2nc(NCC3CCCO3)c3ccccc3n2)c1 (stereo unspecified) do in these assays?
S1P4 antagonist: 17; INS promoter inh: 33; EP2 antag: 53*; EP2 mod: -54; S1P4 ag: -3

Results for FC(F)(F)c1cccc(-c2nnc3ccc(C(F)(F)F)cn23)c1 ?
S1P4 antagonist: -5; INS promoter inh: 6; S1P3 antag: 93*; EP2 antag: 7; EP2 mod: -5; S1P4 ag: 1

How did Cc1ccc(/C=C2/C(=O)ON=C2c2ccccc2)o1 do in these assays?
S1P4 antagonist: -3; S1P3 antag: -10; EP2 antag: 80*; EP2 mod: -50; S1P4 ag: 0

How did COc1ccc(CN2CCN(C(=O)CC(C)C)CC2)c2ccccc12 do in these assays?
S1P4 antagonist: -3; INS promoter inh: 75*; S1P3 antag: -17; EP2 mod: 18; S1P4 ag: 0

Results for CC(=O)c1sccc1NC(=O)c1ccccc1C(=O)O ?
S1P4 antagonist: -5; S1P3 antag: -8; EP2 antag: 14; EP2 mod: 85*; S1P4 ag: 0

Results for COc1cc2c3nnc(-c4ccc(F)cc4)c-3cn(Cc3ccc(F)cc3)c2cc1OC ?
S1P4 antagonist: 3; EP2 antag: 11; EP2 mod: -4; S1P4 ag: 1

What do the screens show for `Cc1ccc2ccccc2c1CSc1nc(N)nc2c1ncn2CC(C)C`?
EP2 antag: 57*; EP2 mod: -24

Results for COc1ccc(Cn2nnc3c(=O)[nH]c(C(=O)NCCc4ccc(F)cc4)nc32)cc1OC ?
S1P4 antagonist: 6; INS promoter inh: 90*; S1P3 antag: -20; EP2 antag: 14; EP2 mod: 1; S1P4 ag: 0

Compound activity from PubChem BioAssay.
